Measured values published in PubChem BioAssay (NCI).
Compounds without any hit were thinned out: in the full panel of roughly 79,000, 15% have a hit. Calls of active or inactive are those of the source. Cut-off read from the data, not from the text of the source: active = growth inhibition above about 70%; inactive = the rest.

What was measured:
[1] = NCI Yeast Anticancer Drug Screen. Data for the rad50 strain (AID 155);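 note: 0% = growth of vehicle-only cultures of the same strain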; details: S. cerevisiae rad50 strain growth inhibition, stronger effect = higher value
Outline: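 A DNA repair-deficient yeast mutant serves as the test organism; compound-induced growth inhibition is calculated against vehicle-treated cells.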

[2] = NCI Yeast Anticancer Drug Screen. Data for the mec2-1 strain (AID 157); details: S. cerevisiae mec2-1 strain, stronger effect = higher value
Outline: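 Test agents were screened against the mec2-1 yeast strain, with defined DNA repair or cell cycle alteration. Growth was scored as inhibition against vehicle-only controls.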

[3] = NCI Yeast Anticancer Drug Screen. Data for the sgs1 mgt1 strain (AID 161);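 note: 0% = growth of cultures given vehicle only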; details: S. cerevisiae sgs1 mgt1 strain, stronger effect = higher value
Outline: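 Test agents were incubated with a DNA-repair-mutant yeast strain. Growth was then read and compared against vehicle-treated controls.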

[4] = NCI Yeast Anticancer Drug Screen. Data for the cln2 rad14 strain (AID 165);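 note: 0% = growth equal to vehicle treated cultures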; details: S. cerevisiae cln2 rad14 strain, stronger effect = higher value
Outline: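 Growth of compound-exposed yeast (cln2 rad14 genotype) measured and expressed as inhibition relative to vehicle.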

[5] = NCI Yeast Anticancer Drug Screen. Data for the bub3 strain (AID 167); details: S. cerevisiae bub3 mutant strain, stronger effect = higher value
Outline: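 Inhibition values come from growth of compound-treated mutant yeast normalised to vehicle-treated controls.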

[6] = NCI Yeast Anticancer Drug Screen. Data for the mlh1 rad18 strain (AID 175); details: S. cerevisiae mlh1 rad18 strain growth inhibition, stronger effect = higher value
Outline: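 In this whole-cell yeast screen, a strain with altered DNA damage repair is challenged with compound, and its growth is measured against matched vehicle-treated controls.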

[7] = at 5.0 µM (retest, dose inferred, filed as 0.5)
[8] = at 50.0 µM (retest, dose inferred, filed as 5.0)

Measured: growth inhibition

[Pt].c1ccc(P(CCP(CCP(c2ccccc2)c2ccccc2)CCP(c2ccccc2)c2ccccc2)c2ccccc2)cc1
active: [1]; [8] 83% | [1]; at 50.0 µM 71.2% | [2]; [8] 91% | [2]; at 50.0 µM 84.2% | [3]; [8] 89% | [3]; at 50.0 µM 80% | [4]; [8] 91% | [4]; at 50.0 µM 78% | [5]; [8] 92% | [5]; at 50.0 µM 80.2% | [6]; [8] 89% | [6]; at 50.0 µM 79%
inactive: [1]; [7] 6% | [2]; [7] 36% | [3]; [7] 19% | [4]; [7] 6% | [5]; [7] 0% | [6]; [7] 17%

CCCCN(CCCC)CC(O)Cc1cc2ccccc2c2ccccc12 (configuration not stated)
active: [1]; at 50.0 µM 90.7% | [3]; [8] 92% | [3]; at 50.0 µM 99.1% | [5]; at 50.0 µM 94.4% | [6]; [8] 91% | [6]; at 50.0 µM 98.4%
inactive: [1]; [7] 0% | [1]; [8] 65% | [2]; [7] 1% | [2]; [8] 44% | [2]; at 50.0 µM 48.6% | [3]; [7] -4% | [4]; [7] -7% | [4]; [8] 42% | [4]; at 50.0 µM 62.6% | [5]; [7] 0% | [5]; [8] 47% | [6]; [7] 18%

Cc1ccccc1NCc1ccccc1Cl
inactive: [1]; [7] -141% | [2]; [7] -55% | [3]; [7] -66% | [4]; [7] -83% | [5]; [7] -65% | [6]; [7] -105%
active: [1]; [8] 98% | [1]; at 50.0 µM 99% | [2]; [8] 99% | [2]; at 50.0 µM 99.5% | [3]; [8] 99% | [3]; at 50.0 µM 98.5% | [4]; [8] 99% | [4]; at 50.0 µM 99% | [5]; [8] 99% | [5]; at 50.0 µM 99.5% | [6]; [8] 98% | [6]; at 50.0 µM 96.7%

Nc1ccc(S(=O)(=O)Nc2nc3ccccc3nc2N2CCCCC2)cc1
inactive: [1]; [7] 29% | [1]; [8] 46% | [1]; at 50.0 µM 51.8% | [2]; [7] 35% | [2]; [8] 44% | [2]; at 50.0 µM 40.8% | [3]; [7] 32% | [3]; at 50.0 µM 64.7% | [4]; [7] 36% | [4]; at 50.0 µM 32.3% | [5]; [7] 30% | [6]; [7] 44% | [6]; [8] 60%
active: [3]; [8] 94% | [4]; [8] 91% | [5]; [8] 96% | [5]; at 50.0 µM 76.4% | [6]; at 50.0 µM 85.9%

Cc1ccc(S(=O)(=O)N/N=c2\c(C)c(C3=NS(=O)(=O)c4cc(S(N)(=O)=O)c(Cl)cc4N3)oc3c(Cl)cc(Cl)cc23)cc1
inactive: [1]; [7] 40% | [1]; [8] 63% | [2]; [7] 32% | [2]; [8] 55% | [2]; at 50.0 µM 47% | [3]; [7] 28% | [3]; [8] 59% | [3]; at 50.0 µM 56.5% | [4]; [7] 33% | [4]; [8] 60% | [4]; at 50.0 µM 65.9% | [5]; [7] 33% | [5]; at 50.0 µM 60.5% | [6]; [7] 44% | [6]; [8] 69% | [6]; at 50.0 µM 59.2%
active: [1]; at 50.0 µM 77.9% | [5]; [8] 73%

O=[N+]([O-])c1ccc2c(c1)/C(=N/O)c1ccccc1-2
active: [1]; at 50.0 µM 88.3% | [6]; at 50.0 µM 81%
inactive: [1]; [7] 21% | [1]; [8] 49% | [2]; [7] 0% | [2]; [8] 7% | [2]; at 50.0 µM 28.4% | [3]; [7] 4% | [3]; [8] 20% | [3]; at 50.0 µM 70% | [4]; [7] -10% | [4]; [8] 4% | [4]; at 50.0 µM 46.2% | [5]; [7] 8% | [5]; [8] 29% | [5]; at 50.0 µM 18.8% | [6]; [7] 19% | [6]; [8] 38%

O=S(=O)(OCC#CCOS(=O)(=O)c1ccc(Cl)c(Cl)c1)c1ccc(Cl)c(Cl)c1
inactive: [1]; [7] -1% | [1]; [8] 32% | [1]; at 50.0 µM 28.8% | [2]; [7] -1% | [2]; [8] 41% | [2]; at 50.0 µM 44% | [3]; [7] -6% | [3]; [8] 63% | [3]; at 50.0 µM 54.7% | [4]; [7] 1% | [4]; [8] 8% | [5]; [7] -4% | [5]; [8] 32% | [5]; at 50.0 µM 35.3% | [6]; [7] 7% | [6]; [8] 37% | [6]; at 50.0 µM 48.2%
active: [4]; at 50.0 µM 75.2%

CC1CCCC(C(c2c[nH]c3ccccc23)c2c[nH]c3ccccc23)C1=O (configuration not stated)
active: [1]; [8] 98% | [1]; at 50.0 µM 96.8% | [2]; [8] 98% | [3]; [8] 97% | [3]; at 50.0 µM 79.7% | [4]; [8] 98% | [4]; at 50.0 µM 76.3% | [5]; [8] 96% | [6]; [8] 98% | [6]; at 50.0 µM 97.2%
inactive: [1]; [7] 1% | [2]; [7] 1% | [2]; at 50.0 µM 58.6% | [3]; [7] 3% | [4]; [7] 0% | [5]; [7] -11% | [5]; at 50.0 µM 46% | [6]; [7] -5%

CC(C=O)=C(c1ccccc1)c1ccccc1
inactive: [1]; [7] -147% | [1]; [8] -157% | [1]; at 50.0 µM 23.8% | [2]; [7] -50% | [2]; [8] -56% | [2]; at 50.0 µM 24.6% | [3]; [7] -57% | [3]; [8] -64% | [3]; at 50.0 µM 49.2% | [4]; [7] -54% | [4]; [8] -56% | [4]; at 50.0 µM 23.8% | [5]; [7] -62% | [5]; [8] -74% | [5]; at 50.0 µM 0.3% | [6]; [7] -115% | [6]; [8] -111% | [6]; at 50.0 µM 28.4%
